Measurements taken from PubChem BioAssay (EPA / NIEHS).
Activity calls are given as the source filed them. The calls were made as follows: active = hit-call score of the fitted dose curve at least 0.9, where 1 is the maximum; inactive = score below 0.9.

Read-out: Interleukin-8 (IL8), CXCL8 (gene 3576)
Test: BSK_SAg_IL8: BioMAP Diversity Plus: SAg Assay for Interleukin-8 (IL8) Biomarker Activity (AID 2283094)
Details: primary human HUVEC with PBMC; actives raise or lower the signal
How it was run: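 Human umbilical vein endothelial cells co-cultured with PBMC, stimulated with superantigen; IL-8 measured by ELISA 24 h after chemical dosing. Bidirectional fitting versus DMSO; SRB staining in parallel cultures tracks cytotoxicity.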

| Compound | outcome | AC50 |
| --- | --- | --- |
| On1ccccc1=S | inactive |  |
| Cn1c(=O)c2c(ncn2C)n(C)c1=O | inactive |  |
| CC(=O)c1ccc2c(c1)[C@H](NC(=O)c1ccc(F)cc1)[C@@H](O)C(C)(C)O2 | inactive |  |
| COCCOCCOCCOC | inactive |  |
| O=c1[nH]c2ccc(S(=O)CCN3CCC(Cc4ccc(F)cc4)CC3)cc2o1 (stereo not drawn) | inactive |  |
| CCCN(C1CCN(C(=O)C2CCNCC2)CC1)[C@@H]1CCc2ccc(OC)cc2C1 | inactive |  |
| C1=CCCC=CCCC=CCC1 | inactive |  |
| CC(C)CC(C)(O)C#CC(C)(O)CC(C)C (stereo not drawn) | inactive |  |
| O=C1CCC(N2C(=O)c3ccccc3C2=O)C(=O)N1 (stereo not drawn) | inactive |  |
| CC/C(=C\C(=N/O)C(N)=O)C(C)[N+](=O)[O-] (stereo not drawn) | inactive |  |
| CC(O)CN(CCN(CC(C)O)CC(C)O)CC(C)O (stereo not drawn) | inactive |  |
| C[C@](N)(Cc1ccc(O)c(O)c1)C(=O)O | inactive |  |
| CCOC(=O)c1ccc(C2CCC(NC[C@H](O)COc3ccc(O)c(NS(C)(=O)=O)c3)CC2)cc1 (stereo partly drawn) |  | 28.8 µM (active) |
| CC[C@H]1OC(=O)[C@H](C)[C@@H](O[C@H]2C[C@@](C)(OC)[C@@H](O)[C@H](C)O2)[C@H](C)[C@@H](O[C@@H]2O[C@H](C)C[C@H](N(C)C)[C@H]2O)[C@](C)(O)C[C@@H](C)C(=O)[C@H](C)[C@@H](O)[C@]1(C)O | inactive |  |
| CCn1nc(Cc2ccccc2)cc1C1CCN(C[C@H]2C[C@H](N(C)[C@@H](C(=O)O)C(C)C)C[C@@H]2c2cccc(F)c2)CC1 | inactive |  |
| O=P(OC(CCl)CCl)(OC(CCl)CCl)OC(CCl)CCl |  | 20 µM (active) |
| O=C(O)c1cc(N=Nc2ccc(S(=O)(=O)Nc3ccccn3)cc2)ccc1O | inactive |  |
| Oc1ccc2c(c1)-c1ccccc1C2 | inactive |  |
| CCCCCCCCCCCCc1ccccc1 | inactive |  |
| CCCC(=O)OCC | inactive |  |
| CC[C@H](C)C(=O)O[C@H]1C[C@@H](C)C=C2C=C[C@H](C)[C@H](CC[C@@H]3C[C@@H](O)CC(=O)O3)[C@H]21 |  | 0.147 µM (active) |
| NC(=O)NO | inactive |  |
| COCCOc1cc2cc(C(=O)NC3CCN(C(C)C)CC3)n(CC(=O)Nc3ccc(Cl)cn3)c2cn1 | inactive |  |
| COc1ccc(-n2nc(C(F)F)cc2-c2ccc(S(C)=O)cc2)cc1 (stereo not drawn) |  | 2.09 µM (active) |
| CC(C)(O)c1coc(S(=O)(=O)NC(=O)Nc2c3c(cc4c2CCC4)CCC3)c1 | inactive |  |
| CCNc1ccccc1 | inactive |  |
| CC(C)CCCCCCOC(=O)c1ccc(C(=O)OCCCCCCC(C)C)c(C(=O)OCCCCCCC(C)C)c1 | inactive |  |
| CCCCC(CC)COC(=O)CCCCCCCCC(=O)OCC(CC)CCCC (stereo not drawn) | inactive |  |
| Cn1c(=O)cc(Oc2ccc(F)cc2F)c2cnc(NCC(C)(C)O)nc21 |  | 1.09 µM (active) |

Read-out: not listed separately
Test: BSK_SAg_Proliferation: Cell Proliferation Assessment in the BioMAP Diversity Plus: SAg Assay (AID 2283095)
Details: primary human HUVEC with PBMC
How it was run: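 Human umbilical vein endothelial cells co-cultured with PBMC; sulforhodamine B total-protein staining (0.1% SRB after 10% TCA fixation, absorbance 560 nm) at 96 h in sub-confluent culture. Fitted bidirectionally against DMSO.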

| Compound | AC50 | outcome |
| --- | --- | --- |
| On1ccccc1=S | 6.94 µM (active) |  |
| Cn1c(=O)c2c(ncn2C)n(C)c1=O |  | inactive |
| CC(=O)c1ccc2c(c1)[C@H](NC(=O)c1ccc(F)cc1)[C@@H](O)C(C)(C)O2 | 4.31 µM (active) |  |
| COCCOCCOCCOC |  | inactive |
| O=c1[nH]c2ccc(S(=O)CCN3CCC(Cc4ccc(F)cc4)CC3)cc2o1 (stereo not drawn) |  | inactive |
| CCCN(C1CCN(C(=O)C2CCNCC2)CC1)[C@@H]1CCc2ccc(OC)cc2C1 |  | inactive |
| C1=CCCC=CCCC=CCC1 |  | inactive |
| CC(C)CC(C)(O)C#CC(C)(O)CC(C)C (stereo not drawn) |  | inactive |
| O=C1CCC(N2C(=O)c3ccccc3C2=O)C(=O)N1 (stereo not drawn) |  | inactive |
| CC/C(=C\C(=N/O)C(N)=O)C(C)[N+](=O)[O-] (stereo not drawn) | 20 µM (active) |  |
| CC(O)CN(CCN(CC(C)O)CC(C)O)CC(C)O (stereo not drawn) |  | inactive |
| C[C@](N)(Cc1ccc(O)c(O)c1)C(=O)O | 23.9 µM (active) |  |
| CCOC(=O)c1ccc(C2CCC(NC[C@H](O)COc3ccc(O)c(NS(C)(=O)=O)c3)CC2)cc1 (stereo partly drawn) | 14.4 µM (active) |  |
| CC[C@H]1OC(=O)[C@H](C)[C@@H](O[C@H]2C[C@@](C)(OC)[C@@H](O)[C@H](C)O2)[C@H](C)[C@@H](O[C@@H]2O[C@H](C)C[C@H](N(C)C)[C@H]2O)[C@](C)(O)C[C@@H](C)C(=O)[C@H](C)[C@@H](O)[C@]1(C)O |  | inactive |
| CCn1nc(Cc2ccccc2)cc1C1CCN(C[C@H]2C[C@H](N(C)[C@@H](C(=O)O)C(C)C)C[C@@H]2c2cccc(F)c2)CC1 |  | inactive |
| O=P(OC(CCl)CCl)(OC(CCl)CCl)OC(CCl)CCl | 25.3 µM (active) |  |
| O=C(O)c1cc(N=Nc2ccc(S(=O)(=O)Nc3ccccn3)cc2)ccc1O |  | inactive |
| Oc1ccc2c(c1)-c1ccccc1C2 |  | inactive |
| CCCCCCCCCCCCc1ccccc1 |  | inactive |
| CCCC(=O)OCC |  | inactive |
| CC[C@H](C)C(=O)O[C@H]1C[C@@H](C)C=C2C=C[C@H](C)[C@H](CC[C@@H]3C[C@@H](O)CC(=O)O3)[C@H]21 | 4.5 µM (active) |  |
| NC(=O)NO |  | inactive |
| COCCOc1cc2cc(C(=O)NC3CCN(C(C)C)CC3)n(CC(=O)Nc3ccc(Cl)cn3)c2cn1 |  | inactive |
| COc1ccc(-n2nc(C(F)F)cc2-c2ccc(S(C)=O)cc2)cc1 (stereo not drawn) |  | inactive |
| CC(C)(O)c1coc(S(=O)(=O)NC(=O)Nc2c3c(cc4c2CCC4)CCC3)c1 |  | inactive |
| CCNc1ccccc1 |  | inactive |
| CC(C)CCCCCCOC(=O)c1ccc(C(=O)OCCCCCCC(C)C)c(C(=O)OCCCCCCC(C)C)c1 |  | inactive |
| CCCCC(CC)COC(=O)CCCCCCCCC(=O)OCC(CC)CCCC (stereo not drawn) |  | inactive |
| Cn1c(=O)cc(Oc2ccc(F)cc2F)c2cnc(NCC(C)(C)O)nc21 |  | inactive |
